High-throughput results: PubChem, National Center for Advancing Translational Sciences (NCATS)
PNC inhibitor – High Content Assay for Compounds that inhibit the Assembly of the Perinucleolar Compartment. PC3M PTB-GFP, PNC prevalence imaging, 16 h; stronger effect = lower value. activity change (PNC), negative = inhibition, % at 10 µM. hit rate 3.1% among 140,000;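 active = readout at or below -70, meaning at least 70% loss of cells showing the perinucleolar compartment, a nuclear body marking cancer cells; inconclusive = readout between -30 and a set limit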
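Read-out is percentage of cells bearing a perinucleolar compartment, from automated 20x imaging of fixed, Hoechst-stained PC3M PTB-GFP cells. Cells were seeded 4 h, then exposed 16 h to compound (23 nl of library stock) in duplicate plates.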
ALDH1A1 block – qHTS Assay for Inhibitors of Aldehyde Dehydrogenase 1 (ALDH1A1); Aldehyde dehydrogenase 1A1 (Homo sapiens), P00352; Purified ALDH1A1, NADH fluorescence, propionaldehyde substrate; Potency, µM (series often up to 75.3 µM), hits mostly inhibitors; hit rate 7.3% among 220,000; AID 1030, 2008; active = well fitted inhibition curve with a large enough effect, not every such curve was filed as active; inconclusive = small, poorly fitted or top-dose-only effect, or another doubt; inactive = no such curve, though single readings can be large or run the other way
IMPase Li cell – qHTS Assay for Identifying the Cell-Membrane Permeable IMPase Inhibitors: Potentiation with Lithium; CHO-M1 cells, IP1 TR-FRET (IP-One), carbachol + lithium; Potency, µM (top dose mostly 59.4 µM), actives largely listed as inhibitors; hit rate 0.35% among 210,000; AID 1457, 2008;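 note: IP1 builds up when IMPase is blocked and the TR-FRET signal falls; nearly all actives have a fitted effect of over 50% in size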
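Readout is a homogeneous TR-FRET IP1 immunoassay (Ex 320, Em 665 and 620), where raised cytosolic IP1 lowers signal. Cells were CHO-M1 treated 30 min at 37C with test compounds plus a little lithium; AC50 values came from Hill-equation fitting.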
IMPase inh – qHTS Assay for Identifying the Cell-Membrane Permeable IMPase Inhibitors. Inositol monophosphatase 1 (Rattus norvegicus), P97697. CHO-M1 cells, IP1 accumulation, HTRF TR-FRET ratio. inhibition (IP1 accumulation), % at 46.1 µM. 120,000 tested, under 10 active. AID 901, 2007; active = well fitted curve in the direction sought with a large enough effect in the signal ratio, not every such curve was filed as active; inconclusive = small, poorly fitted or top-dose-only effect, or a change in a side signal; inactive = no such curve, though single readings can be large or run the other way; the % refers to the signal ratio;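 note: cells stimulated with carbachol in lithium chloride buffer; higher means more IMPase inhibition seen as more IP1 and lower FRET ratio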
Target sequence (P97697 whole entry, looked up): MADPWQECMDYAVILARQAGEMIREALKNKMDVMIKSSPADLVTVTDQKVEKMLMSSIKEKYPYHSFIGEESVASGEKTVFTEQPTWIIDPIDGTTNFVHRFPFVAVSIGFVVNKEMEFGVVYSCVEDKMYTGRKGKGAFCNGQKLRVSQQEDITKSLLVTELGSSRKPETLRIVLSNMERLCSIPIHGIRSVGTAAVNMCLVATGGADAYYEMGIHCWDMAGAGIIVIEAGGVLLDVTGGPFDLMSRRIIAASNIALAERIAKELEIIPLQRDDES
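Carbachol-driven Gq signalling in CHO-M1 cells (2000/well) generates IP1. Compounds that block IMPase raise IP1 and so reduce the FRET signal from Eu-anti-IP1 and d2-IP1 after a 10 min room-temperature lysis.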
12-hLO inh – qHTS Assay for Inhibitors of 12-hLO (12-human lipoxygenase). hit rate 0.12% among 150,000. Potency, µM (top dose mostly 57.1 µM), actives largely listed as inhibitors. Polyunsaturated fatty acid lipoxygenase ALOX12 (Homo sapiens), P18054. purified 12-hLO, xylenol orange hydroperoxide absorbance; note: nearly all actives have a fitted effect of over 55% in size
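Lipoxygenase turnover measured by absorbance at 573 and 405 nm after Fe-XO development. Human 12hLO 150 nM, arachidonate 40 uM, pH 7.0 Hepes buffer with detergent; 15 min compound preincubation, 30 min reaction.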
HPGD inh – qHTS Assay for Inhibitors of HPGD (15-Hydroxyprostaglandin Dehydrogenase); 15-hydroxyprostaglandin dehydrogenase [NAD(+)] (Homo sapiens), P15428; purified HPGD, NADH fluorescence kinetic, PGE2 substrate; Potency, µM, actives largely listed as inhibitors; hit rate 4.3% among 150,000; active = well fitted inhibition curve with a large enough effect, not every such curve was filed as active; inconclusive = small, poorly fitted or top-dose-only effect, or another doubt; inactive = no such curve, though single readings can be large or run the other way
Target sequence (P15428 whole entry, looked up): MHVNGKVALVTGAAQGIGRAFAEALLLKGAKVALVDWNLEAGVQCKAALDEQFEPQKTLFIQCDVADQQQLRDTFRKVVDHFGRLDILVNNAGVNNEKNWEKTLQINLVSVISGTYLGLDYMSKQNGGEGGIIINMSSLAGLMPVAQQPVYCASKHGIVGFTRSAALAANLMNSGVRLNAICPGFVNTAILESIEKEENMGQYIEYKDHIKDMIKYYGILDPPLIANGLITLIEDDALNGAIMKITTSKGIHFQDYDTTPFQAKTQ
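20 nM HPGD preincubated 15 min at room temperature with compound in 50 mM Tris-HCl pH 8, 0.01% Tween 20. Started with 1 mM NAD+ and 30 uM prostaglandin E2; NADH fluorescence (360/450 nm) read 5 times over 30-s intervals, last minus first.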
Numbers stand for hits; i = inactive; ? = inconclusive; nt = no result shown; [ ] = dose if it differs, or a comment. Compounds with a hit are over-represented: about 11% of the library has one in this group of screens. Unless noted, calls come from the whole dose curve; as a rule, active = well fitted curve in the direction sought with a large enough effect; inconclusive = small, poorly fitted or top-dose-only effect, or another doubt; inactive = no such curve, though single readings can be large; an effect the other way counts as inactive or inconclusive.

SMILES	PNC inhibitor	ALDH1A1 block	IMPase Li cell	IMPase inh	12-hLO inh	HPGD inh
COc1ccccc1C(=O)Nc1nc2ccc(S(C)(=O)=O)cc2s1	i	?	10µM	nt	i	?
O=C(c1ccccc1Oc1ccccc1)N1CCN(c2ccccc2)CC1	i	22µM	i	i	i	i
O=C(Cc1cccs1)Nc1nnc(SCC(=O)N2CCCCC2)s1	?	i	i	i	i	i
CCOCC(=O)Nc1cccc(NC(C)=O)c1	?	i	i	i	i	i
CC1(C)OC(=O)C(=CNC(Cc2c[nH]c3ccccc23)C(=O)O)C(=O)O1 (stereo not given)	i	25µM	i	i	i	i
O=C1OC(Cc2ccccn2)C(O)=C1C1=NCCCCN1 (stereo not given)	i	i	i	nt	i	?
Cn1c(-c2sc3ccccc3c2Cl)n[nH]c1=S	i	?	i	i	i	20µM
COc1ccc(COc2ccccc2C(=O)Nc2ccccn2)cc1[N+](=O)[O-]	i	?	i	nt	i	i
Cn1c(SCc2ccccc2F)nnc1-c1ccccn1	nt	?	i	nt	nt	nt
CCCCN(CCCC)S(=O)(=O)c1ccc(SCC(=O)OCC)c([N+](=O)[O-])c1	-87	?	i	i	i	i
Cc1ccc(-c2csc(NC(=O)c3cccc(N4C(=O)CCC4=O)c3)n2)o1	i	3.5µM	i	i	i	?
O=C(CCc1ccccc1)NC(=S)Nc1ccc(S(=O)(=O)N2CCOCC2)cc1	?	?	i	nt	i	i
Cc1cccc(CNc2ccnc(-c3ccoc3)n2)c1	nt	13µM	i	nt	i	?
C=C1c2ccccc2O[C@H](C(=O)OCC)[C@@H]1CC(C)(C)c1ccccc1	nt	i	i	nt	i[0.00818 µM]	i
CCOC(=O)c1sc2nc(SCC#N)n(CCCN3CCCC3=O)c(=O)c2c1C	?	0.79µM	i	i	i	?
Cc1ccc2[nH]c(=O)c(C(c3nnnn3CC3CCCO3)N3CCCc4ccccc43)cc2c1 (stereo not given)	?	13µM	i	i	i	i
CN(C)c1ccc(-n2cccc2/C=C/[N+](=O)[O-])cc1	nt	?	i	nt	nt	nt
COc1cc(/C=N/NC(=S)Nc2cccc(S(=O)(=O)N(C)C)c2)ccc1O	i	i	i	nt	i	i
Cc1c(C(=O)O)oc2ccc(S(=O)(=O)N3CCC(C)CC3)cc12	i	i	i	i	i	11.2µM
O=C(C1CCN(c2ccc(N3CCOCC3)nn2)CC1)N1CCc2ccccc2C1	i	?	i	?	i	?
O=C(CCc1nc2ccccc2s1)NCc1ccccc1F	nt	?	i	nt	nt	nt
Cn1nnnc1SCC(=O)N1c2ccccc2CCc2ccccc21	?	i	i	i	i	i
CCOC(=O)c1cc(C#N)c(SCC(=O)c2cc(C#N)c(SC)nc2C)[nH]c1=O	i	1.3µM	i	i	i	1.4µM
O=C1c2ccccc2C(=O)c2c(O)c(O)cc(O)c21	nt	?	i	i	?	25.1µM
Cc1ccc(CN2CCN(/N=C/c3ccc(C(=O)O)cc3)CC2)cc1	i	i	i	i	i	i
SMILES	PNC inhibitor	ALDH1A1 block	IMPase Li cell	IMPase inh	12-hLO inh	HPGD inh
N#C/C(=C1/CCCCCN1)c1nnc2n1CCCCC2	i	i	i	i	i	i
O=C(/C=C/Nc1ccc(Cc2ccc(N/C=C/C(=O)C(F)(F)F)cc2)cc1)C(F)(F)F	-85	i	i	i	i	i
Cc1ccccc1OCCCN1C(=O)C(=O)c2cccc(C)c21	i	0.11µM	i	i	?	?
O=C(Nc1ccc(Cl)cc1)Nc1ccc(N2CCCC2)c(S(=O)(=O)Nc2ccccc2Cl)c1	i	i	i	nt	i	i
Cc1ccc(CN2C(=O)CCC2C(=O)NC2CCCC2)cc1 (stereo not given)	i	i	i	i	i	i
COC(=O)c1cc(Cl)c(NC(=O)/C=C/c2ccc(OC)cc2)cc1OC	-113	?	i	nt	i	?
Cc1cc(NS(=O)(=O)c2ccc(NC(=O)Nc3ccc4c(c3)OCO4)cc2)no1	i	i	i	i	i	i
